Laboratory results taken from PubChem BioAssay (Tox21).
Inconclusive results are not listed. The source made the active and inactive calls. Unless noted, calls come from the whole dose curve; as a rule, active = well fitted curve in the direction sought with a large enough effect in the repeat runs; inconclusive = weak or mixed curves; inactive = no such curve, though single readings can be large; an effect the other way counts as inactive or inconclusive.

Tests used:
[1] = qHTS assay for small molecule agonists of the p53 signaling pathway (AID 651631; calls by dose curve; note: nearly all actives have a fitted effect of over 15% in size)
How it was run: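 HCT-116 p53RE-bla reporter line, 16 h compound treatment at 37 °C, then fluorescence after 2 h with B/G FRET substrate.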

[2] = qHTS assay for small molecules that induce genotoxicity in human embryonic kidney cells expressing luciferase-tagged ATAD5 (AID 651632); note: nearly all actives have a fitted effect of over 15% in size
How it was run: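 Luminescent reporter readout, HEK293T ATAD5-luc line: 16 hr drug exposure (37C, 5% CO2) followed by Amplite, 30 min RT.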

[3] = qHTS assay for small molecule agonists of the p53 signaling pathway - cell viability (AID 651633; calls by dose curve;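 note: p53RE-bla HCT reporter cells with a stable beta-lactamase p53 reporter; series mostly up to about 83 µM; nearly all actives have a fitted effect of over 30% in size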)
How it was run: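 p53RE-bla cells were treated with compound for 16 hours at 37 C. Cytotoxicity was then measured as CellTiter-Glo luminescence after 30 min at room temperature.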

[4] = qHTS assay for small molecules that induce genotoxicity in human embryonic kidney cells expressing luciferase-tagged ATAD5 - cell viability (AID 651634; calls by dose curve; note: nearly all actives have a fitted effect of over 25% in size)
How it was run: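 Viability read: CellTiter-Fluor fluorescence, 30 min at 37C. Cells: HEK293T, luciferase-tagged ATAD5. Exposure: 15.5 hr, 37C, 5% CO2, compound or DMSO vehicle.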

[5] = qHTS assay for small molecule disruptors of the mitochondrial membrane potential - cell viability (AID 720634; calls by dose curve;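 note: human HepG2 liver cancer cells; series mostly up to about 83 µM; nearly all actives have a fitted effect of over 20% in size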)
How it was run: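 HepG2, 1 hr compound, 37 C. ATP luminescence via CellTiter-Glo, 30 min RT, same well as m-MPI.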

[6] = qHTS assay for small molecule disruptors of the mitochondrial membrane potential (AID 720635)
How it was run: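 HepG2 cells exposed to compound 1 hr at 37C, then Mito-MPS dye 30 min. Ratio read of aggregate (540/590 nm) versus monomer (490/535 nm) fluorescence.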

[7] = qHTS assay to test for compound auto fluorescence at 590 nm (red) in HepG2 cells (AID 720674)
How it was run: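 Fluorescence at 590 nm emission following 540 nm excitation was recorded from HepG2 wells one hour after compound transfer, with DMSO-only wells as vehicle and Rose Bengal sodium equivalency as the scale.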

[8] = qHTS assay to test for compound auto fluorescence at 535 nm (green) in HepG2 cells (AID 720675)
[9] = qHTS assay to test for compound auto fluorescence at 460 nm (blue) in HEK293 cells (AID 720678)
How it was run: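 HEK293, 2,000 cells/well, 10% dialyzed FBS; attach 4-5 hr 37C; pin compound or DMSO; o/n 37C/5% CO2; fluorescence 405/460 nm; triamterene-equivalent units.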

[10] = qHTS assay to test for compound auto fluorescence at 590 nm (red) in HEK293 cells (AID 720679)
How it was run: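 Intensity at 540nm excitation and 590nm emission is reported as Rose Bengal sodium-equivalent autofluorescence. Measurements followed overnight exposure (37C, 5% CO2) of HEK293 cells, 2,000 per well, to 23 nL compound.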

[11] = qHTS assay to test for compound auto fluorescence at 535 nm (green) in HEK293 cells (AID 720680)
[12] = qHTS assay to test for compound auto fluorescence at 460 nm (blue) in HEK293 cell free culture (AID 720681)
How it was run: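 Compounds were added to cell-free DMEM with 10% FBS and fluorescence read directly. The blue channel used 405 nm excitation and 460 nm emission, with triamterene as the reference fluorophore.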

[13] = qHTS assay to test for compound auto fluorescence at 535 nm (green) in HEK293 cell free culture (AID 720682)
How it was run: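 Steps: dispense DMEM/10% FBS into empty wells; pin in compound or DMSO; measure fluorescence at 485/535 nm. Values are fluorescein equivalents.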

[14] = qHTS assay to test for compound auto fluorescence at 590 nm (red) in HEK293 cell free culture (AID 720683)
How it was run: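 Cell-free wells of DMEM with 10% FBS received compound, and intrinsic fluorescence was read at excitation/emission 540/590 nm. Values expressed as equivalence to Rose Bengal sodium.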

[15] = qHTS assay to test for compound auto fluorescence at 590 nm (red) in HepG2 cell free culture (AID 720684)
How it was run: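 Compound was pinned into wells holding MEM with 10% FBS and no cells, and red fluorescence was read at Ex/Em 540/590 nm. Signal is expressed as auto fluorescence equivalency relative to Rose Bengal sodium.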

[16] = qHTS assay to test for compound auto fluorescence at 460 nm (blue) in HepG2 cell free culture (AID 720685)
How it was run: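 Compound (23 nL) or DMSO pinned into cell-free MEM with 10% FBS; blue fluorescence read at 405/460 nm excitation/emission, expressed as auto-fluorescence equivalency to triamterene.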

[17] = qHTS assay to test for compound auto fluorescence at 535 nm (green) in HepG2 cell free culture (AID 720686)
[18] = qHTS assay to test for compound auto fluorescence at 460 nm (blue) in HepG2 cells (AID 720687)
How it was run: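 HepG2 cells in MEM with 10% FBS, attached overnight at 37 C, were exposed to compound or DMSO for 1 hr at 37 C, 5% CO2. Blue fluorescence was read at 405/460 nm, with triamterene as reference fluorophore.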

[19] = molecular target: Glucocorticoid receptor (Homo sapiens) (UniProt P04150); assay: qHTS assay to identify small molecule agonists of the glucocorticoid receptor (GR) signaling pathway (AID 720691; active = well fitted activation curve with a large enough effect in the signal ratio in the repeat runs, not every such curve was filed as active; the % refers to the signal ratio)
Glucocorticoid receptor (Homo sapiens), sequence (P04150 whole entry, looked up): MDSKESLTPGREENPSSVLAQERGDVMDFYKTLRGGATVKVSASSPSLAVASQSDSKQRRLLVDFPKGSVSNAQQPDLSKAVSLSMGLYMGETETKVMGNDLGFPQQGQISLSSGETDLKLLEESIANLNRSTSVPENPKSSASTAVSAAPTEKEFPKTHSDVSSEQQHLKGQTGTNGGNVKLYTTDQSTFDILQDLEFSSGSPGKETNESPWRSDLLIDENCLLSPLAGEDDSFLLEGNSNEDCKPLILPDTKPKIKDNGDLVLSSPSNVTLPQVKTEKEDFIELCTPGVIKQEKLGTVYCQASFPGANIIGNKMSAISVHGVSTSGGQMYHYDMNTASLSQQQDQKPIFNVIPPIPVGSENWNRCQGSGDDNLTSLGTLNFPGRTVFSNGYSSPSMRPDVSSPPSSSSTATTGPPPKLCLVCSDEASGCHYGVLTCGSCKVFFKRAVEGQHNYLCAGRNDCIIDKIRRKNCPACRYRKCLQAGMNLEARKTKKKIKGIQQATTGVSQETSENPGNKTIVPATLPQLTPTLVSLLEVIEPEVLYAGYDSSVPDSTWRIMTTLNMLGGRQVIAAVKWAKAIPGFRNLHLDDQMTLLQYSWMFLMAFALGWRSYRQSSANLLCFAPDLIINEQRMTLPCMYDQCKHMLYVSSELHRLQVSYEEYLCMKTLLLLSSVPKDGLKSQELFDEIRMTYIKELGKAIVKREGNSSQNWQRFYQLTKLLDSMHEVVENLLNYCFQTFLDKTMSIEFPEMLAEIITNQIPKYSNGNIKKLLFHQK
How it was run: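 qHTS in GR-bla HeLa cells: 4 h settling at 37 C/5% CO2, 18 h compound incubation at 37 C, 2 h LiveBLAzer B/G FRET substrate at room temperature, fluorescence intensity measured.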

[20] = molecular target: Glucocorticoid receptor (Homo sapiens) (UniProt P04150); assay: qHTS assay to identify small molecule antagonists of the glucocorticoid receptor (GR) signaling pathway (AID 720692; active = well fitted inhibition curve with a large enough effect in the signal ratio in the repeat runs, not every such curve was filed as active; the % refers to the signal ratio)
How it was run: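 Inhibition of glucocorticoid signalling is measured in HeLa cells with a GRE-controlled beta-lactamase reporter; cells are co-treated with compound and 5 nM dexamethasone (final) for 18 h before FRET substrate readout.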

Measured: Potency

CCN(CC)C(C)=O
not listed: [19] | [20]
inactive: all other assays above

COc1ccc(OC)c(OC)c1
not listed: [15]
inactive: all other assays above

C1CCC2OC2C1 (centres undefined)
inactive: all assays above

Cc1cc(CC(=O)O)c(C)n1-c1ccc(Cl)cc1
not listed: [20]
inactive: all other assays above

CCCCCCOC(=O)CCC
not listed: [12] | [19] | [20]
inactive: all other assays above

CCCCOC(O)CC (centres undefined)
not listed: [11]
inactive: all other assays above

CC(=O)O[C@H]1C[C@@H]2CC[C@@H]3[C@H](CC[C@@]4(C)[C@H]3C[C@H]([N+]3(C)CCCCC3)[C@@H]4OC(C)=O)[C@@]2(C)C[C@@H]1N1CCCCC1
not listed: [11] | [19] | [20]
inactive: all other assays above
